Measurements reported in PubChem BioAssay (NCATS).
Results filed as inconclusive are left out. Where a call stands in place of a potency, no number is given. Calls of active or inactive are those of the source. Calls come from the whole dose curve; as a rule, active = well fitted cell-killing curve with a large enough effect; inconclusive = small, poorly fitted or top-dose-only effect, or effect the other way; inactive = no such curve, though single readings can be large or run the other way.
Potency is the fitted concentration of half-maximal effect.

Assay: Quantitative High-Throughput drug screen in 47 multiple myeloma cell lines against the NCATS MIPE library collection: Karpas620_DSMZ cell viability assay (AID 1918959); note: nearly all actives have a fitted effect of over 30% in size
Details: Karpas620 myeloma viability, CellTiter-Glo ATP luminescence, 48 h; series mostly up to 45.8 µM
Description: PI: Beverly A. Mock Ph.D.
Laboratory of Cancer Biology and Genetics,
Center for Cancer Research, National Cancer Institute,
National Institute of Health, Bethesda, Maryland
Drug resistance and disease progression are common in multiple myeloma (MM) patients, underscoring the need for new therapeutic combinations. […] We hypothesized that effective combinations would reduce MYC expression and enhance p16 activity. […] These preclinical data identify potentially useful drug combinations for evaluation in drug-resistant MM and reveal potential mechanisms of combined drug sensitivity.
Described herein is the primary MIPE qHTS used to cherrypick compounds. Validated compounds were then further tested for potential synergistic activiy.
[1] Peat TJ, Gaikwad SM, Dubois W, Gyabaah-Kessie N, Zhang S, Gorjifard S, Phyo Z, Andres M, Hughitt VK, Simpson RM, Miller MA, Girvin AT, Taylor A, Williams D, D'Antonio N, Zhang Y, Rajagopalan A, Flietner E, Wilson K, Zhang X, Shinn P, Klumpp-Thomas C, McKnight C, Itkin Z, Chen L, Kazandijian D, Zhang J, Michalowski AM, Simmons JK, Keats J, Thomas CJ, Mock BA. Drug combinations identified by high-throughput screening promote cell cycle transition and upregulate Smad pathways in myeloma. Cancer Lett. 2023 Aug 1;568:216284. doi: 10.1016/j.canlet.2023.216284. Epub 2023 Jun 24. PMID: 37356470; PMCID: PMC10408729.
SEQUENCE No. (e.g., 1, 2, 3, etc.); […] (e.g., Cells, Incubation, Reagent, etc.); VALUE and DESCRIPTION.
1; Cells; 5 uL; white, solid bottom 1536-well Greiner assay plate.
2; Compounds; 23 nL; Kalypsis pin tool (Wako USA) equipped with a 1536-well pin head to transfer to the assay plates.
3; Incubation; 48 hours; 37C incubation.
4; Reagent;5uL; CellTiter Glo (Promega).
5; Detector; 425V; Luminescence; Viewlux PerkinElmer.
NOTES (numbers refer to Sequence numbers above)
1. The cell-based screening methods employed in this study were like those previously published. Briefly, the corresponding myeloma cell lines were screened in 1,536-well plates with 500 cells, 5-uL per well for inhibition of cell viability (assessed by measuring ATP levels with CellTiterGlo).
2. NCATS MIPE 4.0 library of approved and investigational drugs were added using the Kalypsis pin tool. Wells treated with DMSO only for 100% viability and media only wells for 0% viability were used as controls.
3. The assay plates were covered and incubated for 48 hours in a 37C, 5% CO2 incubator with controlled humidity.
4. After 48 hours, CellTilter-GloTM luminescent substrate mix (Promega) reagent was added to the assay plate and plates we incubated for 5 min at room temperature.
5. Signal was measured as median relative luminescence units on a ViewLux (PerkinElmer) multiplate reader.
[1] Heske CM, Davis MI, Baumgart JT, Wilson K, Gormally MV, Chen L, Zhang X, Ceribelli M, Duveau DY, Guha R, Ferrer M, Arnaldez FI, Ji J, Tran HL, Zhang Y, Mendoza A, Helman LJ, Thomas CJ. Matrix Screen Identifies Synergistic Combination of PARP Inhibitors and Nicotinamide Phosphoribosyltransferase (NAMPT) Inhibitors in Ewing Sarcoma. Clin Cancer Res. 2017 Dec 1;23(23):7301-7311. doi: 10.1158/1078-0432.CCR-17-1121. Epub 2017 Sep 12. PMID: 28899971; PMCID: PMC6636827.
In the case of `CN(C)CCC=C1c2ccccc2C=Cc2ccccc21`, the Potency is reported as “inactive”. With `CC1(C)O[C@H]2CC(=O)OC[C@]23[C@H]2CC[C@@]4(C)[C@H](c5ccoc5)OC(=O)[C@H]5O[C@]54[C@]2(C)C(=O)C[C@@H]13` the Potency was “inactive”. For `CN(C)C(=O)C(CCN1CCC(O)(c2ccc(Cl)cc2)CC1)(c1ccccc1)c1ccccc1`, the Potency was “inactive”. With `COc1ccccc1N1CCN(CC(O)COc2cccc3ccccc23)CC1` (stereo not given) the Potency was “inactive”. For `CCN1CCCC1CNC(=O)c1cc(S(=O)(=O)CC)c(N)cc1OC` (stereo not given), the Potency was “inactive”. In the case of `CC(=O)OCC(CCn1cnc2cnc(N)nc21)COC(C)=O`, the Potency is reported as “inactive”. In the case of `Clc1ccc2c(c1)C(N1CCNCC1)=Nc1ccccc1O2`, the Potency is reported as “inactive”. For `C[C@](N)(Cc1ccc(O)c(O)c1)C(=O)O`, the Potency was “inactive”. With `NS(=O)(=O)c1cc2c(cc1Cl)NCNS2(=O)=O` the Potency was “inactive”. For `COc1ccc(C2CNC(=O)C2)cc1OC1CCCC1` (stereo not given), the Potency was “inactive”. In the case of `CCOC(=O)C(C)(C)Oc1ccc(Cl)cc1`, the Potency is reported as “inactive”. With `COc1nc(C)nc(Cl)c1NC1=NCCN1` the Potency was “inactive”. With `Cc1cc(C(C)(C)C)c(O)c(C)c1CC1=NCCN1` the Potency was “inactive”. In the case of `CC1(CN2CCC(n3c(=O)[nH]c4ccccc43)CC2)OCc2ccccc2-n2cccc21` (stereo not given), the Potency is reported as “inactive”. In the case of `NCCc1cnc[nH]1`, the Potency is reported as 14.8 nM (active). In the case of `CCOC(=O)Nc1ccc(NCc2ccc(F)cc2)nc1N`, the Potency is reported as 20900 nM (active). For `COc1cc2nc(N3CCN(C(=O)c4ccco4)CC3)nc(N)c2cc1OC`, the Potency was 5260 nM (active). In the case of `CCc1cccc2c3c([nH]c12)C(CC)(CC(=O)O)OCC3` (stereo not given), the Potency is reported as “inactive”. In the case of `Cn1ccc2cc3c(cc21)CCN3C(=O)Nc1cccnc1`, the Potency is reported as “inactive”. For `O=C(c1ccc(F)cc1)C1CCN(CCn2c(=O)[nH]c3ccccc3c2=O)CC1`, the Potency was “inactive”. In the case of `Fc1ccc([C@@H]2CCNC[C@H]2COc2ccc3c(c2)OCO3)cc1`, the Potency is reported as “inactive”. For `CN(Cc1cnc2nc(N)nc(N)c2n1)c1ccc(C(=O)N[C@@H](CCC(=O)O)C(=O)O)cc1`, the Potency was “inactive”. With `CC(C)(C)C(=O)Oc1ccc(S(=O)(=O)Nc2ccccc2C(=O)NCC(=O)O)cc1` the Potency was “inactive”. With `COc1cc2c(c(OC)c1OC)-c1ccc(OC)c(=O)cc1[C@@H](NC(C)=O)CC2` the Potency was “inactive”. For `Cc1ccccc1N1C(=O)c2cc(S(N)(=O)=O)c(Cl)cc2NC1C` (stereo not given), the Potency was “inactive”. For `CN1C2CCC1CC(OC(=O)C(CO)c1ccccc1)C2` (stereo not given), the Potency was “inactive”. In the case of `Nc1ccn([C@H]2CC[C@@H](CO)O2)c(=O)n1`, the Potency is reported as “inactive”. For `Clc1ccc(C(c2ccccc2Cl)C(Cl)Cl)cc1` (stereo not given), the Potency was “inactive”. With `CCC1(c2ccccc2)C(=O)NCNC1=O` the Potency was “inactive”. With `COc1ccc2[nH]cc(CCNC(C)=O)c2c1` the Potency was “inactive”. In the case of `CC1COc2c(N3CCN(C)CC3)c(F)cc3c(=O)c(C(=O)O)cn1c23` (stereo not given), the Potency is reported as “inactive”. For `N[C@@H](Cc1c[nH]c2ccc(O)cc12)C(=O)O`, the Potency was “inactive”. With `O=C(Nc1ccc([N+](=O)[O-])cc1Cl)c1cc(Cl)ccc1O` the Potency was 935 nM (active). With `O=c1[nH]cc(F)c(=O)[nH]1` the Potency was “inactive”. With `O=C(c1ccc(OCCN2CCCCC2)cc1)c1c(-c2ccc(O)cc2)sc2cc(O)ccc12` the Potency was 26400 nM (active). For `NCCCCCC(=O)O`, the Potency was “inactive”. With `CC#C[C@]1(O)CC[C@H]2[C@@H]3CCC4=CC(=O)CCC4=C3[C@@H](c3ccc(N(C)C)cc3)C[C@@]21C` the Potency was 662 nM (active). In the case of `CN1CCN(CCCN2c3ccccc3Sc3ccc(Cl)cc32)CC1`, the Potency is reported as 4180 nM (active). With `COc1cc2nc(N(C)CCCNC(=O)C3CCCO3)nc(N)c2cc1OC` (stereo not given) the Potency was “inactive”. With `COC(=O)Nc1nc2ccc(C(=O)c3cccs3)cc2[nH]1` the Potency was 1.7 nM (active).
